Experimental data as given in PubChem BioAssay (EPA / NIEHS).
Activity calls are given as the source filed them. Rule for the calls: active = hit-call score of the fitted dose curve at least 0.9, where 1 is the maximum; inactive = score below 0.9.

Assays:
Details in all cases: mRNA level, 48 h; actives raise or lower the signal
[1] = read-out: Cyclin D2 (CCND2), CCND2 (gene 894); experiment: LTEA_HepaRG_CCND2: Life Technologies and Expression Analysis (LTEA) Assay for Cyclin D2 (CCND2) using HepaRG (AID 2283449);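 note: CCND2 transcript measured by TaqMan qRT-PCR and normalised to three housekeeping genes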
How it was run: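 HepaRG, 48 h dosing, 8-pt half-log curve from 100 uM, 0.5% DMSO; duplicate wells. Readout: CCND2 transcript by microfluidic qRT-PCR, housekeeping-normalised; bidirectional fit vs DMSO baseline.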

[2] = read-out: Cyclin Dependent Kinase Inhibitor 1A (CDKN1A), CDKN1A (gene 1026); experiment: LTEA_HepaRG_CDKN1A: Life Technologies and Expression Analysis (LTEA) Assay for Cyclin Dependent Kinase Inhibitor 1A (CDKN1A) using HepaRG (AID 2283450)
How it was run: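 Expression quantified by Fluidigm qRT-PCR with ACTB, GAPDH and POLR2A normalization, fitted bidirectionally against 0.5% DMSO. Cells: HepaRG, plated 48 h then treated 48 h in serum-free induction medium, top concentration 100 uM with half-log dilutions.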

[3] = read-out: Cyclin D1 (CCND1), CCND1 (gene 595); experiment: LTEA_HepaRG_CCND1: Life Technologies and Expression Analysis (LTEA) Assay for Cyclin D1 (CCND1) using HepaRG (AID 2283451);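 for AC50: differentiated human HepaRG liver cells in serum-free induction medium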
How it was run: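 Expression of CCND1 was quantified by qRT-PCR on Fluidigm arrays using ACTB, GAPDH and POLR2A as reference genes. HepaRG cultures, plated 48 h beforehand, were dosed for 48 h at up to 100 uM (half-log, 8 points) in 0.5% DMSO.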

[4] = read-out: catalase (CAT), CAT (gene 847); experiment: LTEA_HepaRG_CAT: Life Technologies and Expression Analysis (LTEA) Assay for catalase (CAT) using HepaRG (AID 2283452)
How it was run: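 HepaRG cells in serum-free induction medium, 0.5% DMSO vehicle, exposed 48 h in duplicate over 8 half-log concentrations from 100 uM. CAT mRNA measured by qRT-PCR, normalized to ACTB, GAPDH, POLR2A; bidirectional fit versus DMSO.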

[5] = read-out: CFLAR gene, CFLAR (gene 8837); experiment: LTEA_HepaRG_CFLAR: Life Technologies and Expression Analysis (LTEA) Assay for CFLAR gene using HepaRG (AID 2283455)
How it was run: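 qRT-PCR read-out (Fluidigm/TaqMan) of CFLAR mRNA, normalized to three housekeeping genes, in differentiated human HepaRG cells after 48 h chemical exposure; 8-point half-log series from 100 uM in 0.5% DMSO; bidirectional curve fitting versus DMSO.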

[6] = read-out: Forkhead box O1 (FOXO1), FOXO1 (gene 2308); experiment: LTEA_HepaRG_FOXO1: Life Technologies and Expression Analysis (LTEA) Assay for Forkhead box O1 (FOXO1) using HepaRG (AID 2283456)
How it was run: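 HepaRG, 48 h exposure, 8-pt half-log series from 100 uM in 0.5% DMSO, duplicates; Fluidigm qRT-PCR mRNA, housekeeping-normalised; bidirectional fit vs DMSO baseline.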

[7] = read-out: growth arrest and DNA damage 45 (GADD45A), GADD45A (gene 1647); experiment: LTEA_HepaRG_GADD45A: Life Technologies and Expression Analysis (LTEA) Assay for growth arrest and DNA damage 45 (GADD45A) using HepaRG (AID 2283458)
How it was run: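 GADD45A expression was measured by TaqMan qRT-PCR against three housekeeping genes (ACTB, GAPDH, POLR2A) after 48 h treatment of HepaRG cells. Eight-point half-log series up to 100 uM in 0.5% DMSO, run in duplicate.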

[8] = read-out: Forkhead box O3 (FOXO3), FOXO3 (gene 2309); experiment: LTEA_HepaRG_FOXO3: Life Technologies and Expression Analysis (LTEA) Assay for Forkhead box O3 (FOXO3) using HepaRG (AID 2283459)
How it was run: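 qRT-PCR readout of FOXO3 transcript, normalized to three housekeeping genes (ACTB, GAPDH, POLR2A); gain or loss fitted against 0.5% DMSO vehicle. HepaRG cells, 48 h chemical exposure, 8-point half-log series, top 100 uM.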

[9] = read-out: ABC Transporter (ABCB1), ABCB1 (gene 5243); experiment: LTEA_HepaRG_ABCB1: Life Technologies and Expression Analysis (LTEA) Assay for ABC Transporter (ABCB1) using HepaRG (AID 2283460)
How it was run: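 HepaRG, 48 h exposure, 8-pt half-log series from 100 uM, 0.5% DMSO vehicle, duplicates. Readout: ABCB1 transcript by Fluidigm TaqMan qRT-PCR, housekeeping-normalized; bidirectional curve fit vs DMSO baseline.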

[10] = read-out: growth arrest and DNA damage 45 (GADD45B), GADD45B (gene 4616); experiment: LTEA_HepaRG_GADD45B: Life Technologies and Expression Analysis (LTEA) Assay for growth arrest and DNA damage 45 (GADD45B) using HepaRG (AID 2283461)
How it was run: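 Transcript level quantified by Fluidigm TaqMan qRT-PCR with three housekeeping genes for normalization, analyzed for up- or down-regulation against 0.5% DMSO. HepaRG cultures dosed 48 h at eight half-log concentrations up to 100 uM, duplicates.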

[11] = read-out: ABC Transporter (ABCC3), ABCC3 (gene 8714); experiment: LTEA_HepaRG_ABCC3: Life Technologies and Expression Analysis (LTEA) Assay for ABC Transporter (ABCC3) using HepaRG (AID 2283462)
How it was run: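 Transcript level by TaqMan qRT-PCR, normalised to three housekeeping genes, fitted in both directions relative to vehicle. Chemicals tested in duplicate at eight half-log concentrations up to 100 uM for 48 h on HepaRG cells (0.5% DMSO).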

[12] = read-out: ABC Transporter (ABCB11), ABCB11 (gene 8647); experiment: LTEA_HepaRG_ABCB11: Life Technologies and Expression Analysis (LTEA) Assay for ABC Transporter (ABCB11) using HepaRG (AID 2283463)
How it was run: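 HepaRG, 48 h exposure, 8-pt half-log CRC top 100 uM, 0.5% DMSO vehicle, duplicates. Readout: TaqMan qRT-PCR of ABCB11 mRNA, housekeeping-normalized (ACTB/GAPDH/POLR2A). Bidirectional fit vs DMSO baseline.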

[13] = read-out: ABC Transporter (ABCC2), ABCC2 (gene 1244); experiment: LTEA_HepaRG_ABCC2: Life Technologies and Expression Analysis (LTEA) Assay for ABC Transporter (ABCC2) using HepaRG (AID 2283464)
How it was run: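 Endpoint is ABCC2 transcript level from qRT-PCR, normalized to three housekeeping genes and fitted bidirectionally relative to DMSO. Human HepaRG cells received test chemical for 48 h at up to 100 uM (8 points, half-log steps, 0.5% DMSO), duplicate wells.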

[14] = read-out: Broad substrate specificity ATP-binding cassette transporter ABCG2 (Homo sapiens) (UniProt Q9UNQ0); experiment: LTEA_HepaRG_ABCG2: Life Technologies and Expression Analysis (LTEA) Assay for ABC Transporter (ABCG2) using HepaRG (AID 2283465)
How it was run: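 HepaRG, 48 h exposure, 8-pt half-log series from 100 uM, 0.5% DMSO vehicle, duplicates. Readout: ABCG2 transcript by qRT-PCR (Fluidigm array), housekeeping-normalized; bidirectional curve fit relative to DMSO baseline.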

[15] = read-out: ATP-citrate lyase (ACLY), ACLY (gene 47); experiment: LTEA_HepaRG_ACLY: Life Technologies and Expression Analysis (LTEA) Assay for ATP-citrate lyase (ACLY) using HepaRG (AID 2283466)
How it was run: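 qRT-PCR readout of ACLY transcript after 48 h chemical treatment of HepaRG cells; expression normalized to three housekeeping genes. Eight-point half-log series, highest 100 uM, 0.5% DMSO vehicle. Gain or loss fitted against DMSO baseline.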

[16] = read-out: Peroxisomal acyl-coenzyme A oxidase 1 (ACOX1) gene, ACOX1 (gene 51); experiment: LTEA_HepaRG_ACOX1: Life Technologies and Expression Analysis (LTEA) Assay for Peroxisomal acyl-coenzyme A oxidase 1 (ACOX1) gene using HepaRG (AID 2283467)
How it was run: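 HepaRG, 48 h chemical exposure, 8-pt half-log series from 100 uM top, 0.5% DMSO vehicle, duplicates. Readout: ACOX1 mRNA by Fluidigm qRT-PCR, housekeeping-normalized; bidirectional fit vs DMSO baseline.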

[17] = read-out: Alkaline Phosphatase, Placental (ALPP) gene, ALPP (gene 250); experiment: LTEA_HepaRG_ALPP: Life Technologies and Expression Analysis (LTEA) Assay for Alkaline Phosphatase, Placental (ALPP) gene using HepaRG (AID 2283468);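 for AC50: differentiated human HepaRG liver cells in serum-free induction medium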
How it was run: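 ALPP transcript level, measured by qRT-PCR and normalized to three housekeeping genes (ACTB, GAPDH, POLR2A), after 48 h dosing of differentiated HepaRG in serum-free induction medium. Top concentration 100 uM with half-log dilutions (8 points, 0.5% DMSO, duplicates); bidirectional fitting relative to DMSO.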

Measured: AC50

Chain of Broad substrate specificity ATP-binding cassette transporter ABCG2 (Homo sapiens) (Q9UNQ0 whole entry, looked up): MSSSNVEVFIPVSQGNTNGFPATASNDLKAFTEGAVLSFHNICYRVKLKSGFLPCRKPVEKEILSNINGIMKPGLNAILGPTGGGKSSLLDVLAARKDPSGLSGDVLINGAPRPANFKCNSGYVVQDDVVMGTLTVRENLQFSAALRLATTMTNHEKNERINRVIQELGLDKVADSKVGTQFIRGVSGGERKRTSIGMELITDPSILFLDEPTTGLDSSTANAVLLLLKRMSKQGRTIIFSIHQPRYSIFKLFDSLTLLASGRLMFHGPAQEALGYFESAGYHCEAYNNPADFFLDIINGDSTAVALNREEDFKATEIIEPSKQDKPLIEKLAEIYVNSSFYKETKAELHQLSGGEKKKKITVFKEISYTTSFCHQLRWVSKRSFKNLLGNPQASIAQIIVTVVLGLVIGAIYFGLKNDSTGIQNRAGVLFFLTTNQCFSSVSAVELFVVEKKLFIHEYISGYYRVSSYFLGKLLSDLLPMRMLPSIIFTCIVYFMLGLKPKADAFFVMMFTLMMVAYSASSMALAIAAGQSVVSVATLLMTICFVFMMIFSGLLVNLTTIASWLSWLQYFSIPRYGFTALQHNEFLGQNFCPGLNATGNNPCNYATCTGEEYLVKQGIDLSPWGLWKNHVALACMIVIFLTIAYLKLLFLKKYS

CNC(=O)ON=CC(C)(C)SC
inactive: all assays above

COP(=S)(OC)Oc1nc(Cl)c(Cl)cc1Cl
active: [12] 86.7 µM
inactive: all other assays above

Cc1c(F)c(F)c(COC(=O)C2C(/C=C(\Cl)C(F)(F)F)C2(C)C)c(F)c1F (stereo unspecified)
active: [12] 50 µM
inactive: all other assays above

CON(C)C(=O)Nc1ccc(Cl)c(Cl)c1
active: [2] 85.8 µM | [3] 26.6 µM | [8] 13.4 µM | [12] 43.1 µM | [13] 85 µM | [14] 78.2 µM | [17] 42 µM
inactive: all other assays above

CC(C)C1(C)N=C(c2nc3ccccc3cc2C(=O)O)NC1=O (stereo unspecified)
not listed: [1]
inactive: all other assays above

C#CCOS(=O)OC1CCCCC1Oc1ccc(C(C)(C)C)cc1 (stereo unspecified)
inactive: [1] | [3] | [8] | [11] | [17]
active: [2] 12.9 µM | [4] 20.5 µM | [5] 27.4 µM | [6] 32 µM | [7] 50 µM | [9] 50 µM | [10] 14.9 µM | [12] 23.2 µM | [13] 23.6 µM | [14] 50 µM | [15] 35 µM | [16] 29.1 µM
